Data on 31 compounds can be found in PubChem BioAssay (NCATS).

Results filed as inconclusive are left out. Activity calls are given as the source filed them. Calls come from the whole dose curve; as a rule, active = well fitted curve in the direction sought with a large enough effect; inconclusive = small, poorly fitted or top-dose-only effect, or another doubt; inactive = no such curve, though single readings can be large or run the other way.

The experiment deals with Metallo-beta-lactamase type 2 (Klebsiella pneumoniae) (UniProt C7C422). Nature of the experiment: qHTS to identify inhibitors of the New Delhi Metallo-beta-lactamase (NDM): assay validation screen against the NCATS LOPAC Collection (AID 1794843).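 Note: nitrocefin turnover by NDM-1 measured as 485 nm absorbance at plateau.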 As to conditions: NDM-1 enzyme, nitrocefin hydrolysis, absorbance 485 nm; series mostly up to 38.4 µM. The essentials: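 NDM-1 at 2 nM final in 50 mM HEPES pH 7.0 with 1 uM ZnSO4 and 0.01% Tween20 was preincubated with library compounds in DMSO. Nitrocefin (50 uM stock) was then added, and absorbance at 485 nm was read at the kinetic plateau.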
Metallo-beta-lactamase type 2 (Klebsiella pneumoniae), sequence (C7C422 whole entry, looked up): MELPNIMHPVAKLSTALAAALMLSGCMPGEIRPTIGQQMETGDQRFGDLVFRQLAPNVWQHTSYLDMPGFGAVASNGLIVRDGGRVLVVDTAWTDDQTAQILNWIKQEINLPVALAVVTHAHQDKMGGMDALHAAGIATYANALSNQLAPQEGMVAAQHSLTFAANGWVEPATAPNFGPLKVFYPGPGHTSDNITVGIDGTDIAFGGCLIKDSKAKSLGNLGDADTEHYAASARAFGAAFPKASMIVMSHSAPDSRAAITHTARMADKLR
A general note: qHTS replaces the single test concentration by a dilution series.
Regarding `c1ccc2c(c1)OCC(C1=NCCN1)O2` (stereo unspecified), the outcome was inactive.

Regarding `COc1ccc(C(CN(C)C)C2(O)CCCCC2)cc1` (stereo unspecified), the compound was called inactive.

As for `CC(=O)[C@H]1CC[C@H]2[C@@H]3CC[C@H]4C[C@](C)(O)CC[C@]4(C)[C@H]3CC[C@]12C`, the call was inactive.

Consider `Cc1ncc(CNC(=O)N(CCCl)N=O)c(N)n1`, for which the result was inactive.

With `O=c1[nH]c2ccccc2n1C1CCN(CCCC(c2ccc(F)cc2)c2ccc(F)cc2)CC1`, the compound was called inactive.

For the compound `CCCN1CCC[C@@H]2Cc3[nH]ncc3C[C@H]21`, the call was inactive.

Regarding `CC(CCc1ccccc1)NC(C)C(O)c1ccc(O)cc1` (stereo unspecified), the result was inactive.

As for `Nc1ccncc1`, the call was inactive.

Regarding `Cn1c(CCCC(=O)O)nc2cc(N(CCCl)CCCl)ccc21`, the compound was classed as inactive.

Turning to `NCC(CC(=O)O)c1ccc(Cl)cc1` (stereo unspecified), the compound was called inactive.

Take `CC(=O)[C@H]1CC[C@H]2[C@@H]3CC[C@H]4C[C@H](O)CC[C@]4(C)[C@H]3C(=O)C[C@]12C`: the result was inactive.

With `CC(O)(CS(=O)(=O)c1ccc(F)cc1)C(=O)Nc1ccc(C#N)c(C(F)(F)F)c1` (stereo unspecified), the compound was classed as inactive.

Regarding `CN1C[C@H](CNC(=O)OCc2ccccc2)C[C@@H]2c3cccc4c3c(cn4C)C[C@H]21`, the compound was called inactive.

For `O=c1[nH]c2ccccc2n1CCCN1CCC(n2c(=O)[nH]c3cc(Cl)ccc32)CC1`, the outcome was inactive.

For `CC[C@@H](CO)NC(=O)[C@@H]1C=C2c3cccc4c3c(cn4C)C[C@H]2N(C)C1`, the outcome was inactive.

`COc1ccccc1N1CCNCC1`: the compound was classed as inactive.

Consider `CC[C@@H](CO)NC(=O)[C@@H]1C=C2c3cccc4[nH]cc(c34)C[C@H]2N(C)C1`, for which the outcome was inactive.

Regarding `Cc1ccc(S(=O)(=O)N[C@@H](CCCCN)C(=O)CCl)cc1`, the result was inactive.

In the case of `Cc1cccc(C)c1NC1=NCCCS1`, the compound was called inactive.

`c1ccc(C2CC2)c(OCC2=NCCN2)c1`: the compound was called inactive.

For the compound `CCC1(C2=NCCN2)Cc2ccccc2O1` (stereo unspecified), the outcome was inactive.

As for `NCC(O)c1ccc(O)cc1` (stereo unspecified), the compound was called inactive.

With `CCCN1CCC[C@@H]2Cc3nc(N)ncc3C[C@H]21`, the outcome was inactive.

Take `CNCC(O)c1ccc(O)cc1` (stereo unspecified): the result was inactive.

In the case of `NN=C(N)N`, the call was inactive.

In the case of `C[C@@H]1O[C@@H](O[C@H]2C[C@@H](O)[C@]3(CO)[C@H]4[C@H](O)C[C@]5(C)[C@@H](C6=CC(=O)OC6)CC[C@]5(O)[C@@H]4CC[C@]3(O)C2)[C@H](O)[C@H](O)[C@H]1O`, the compound was called inactive.

Consider `CC(C)=CCOc1c2occc2cc2ccc(=O)oc12`, for which the call was inactive.

For the compound `NCC1(CC(=O)O)CCCCC1`, the compound was called inactive.

For `Cc1cccc(C)c1NC(=O)CN1CCCC1=O`, the compound was called inactive.

For `O=C1NCN(c2ccccc2)C12CCN(CC1COc3ccccc3O1)CC2` (stereo unspecified), the compound was classed as inactive.

As for `Fc1ccc(C(OCCN2CCN(CCCc3ccccc3)CC2)c2ccc(F)cc2)cc1`, the compound was called inactive.
